Several values for one entry are separate records, joined by “and”; a condition that tells them apart may be missing. Equal values may be shown once. Compounds without any hit were thinned out: in the full panel of roughly 79,000, 15% have a hit. A structure can be active in one record and inactive in another. Activity calls are given as the source filed them. Rule as the data show it: active = growth inhibition above about 70%; inactive = the rest.

Experiment [1] is described as follows: NCI Yeast Anticancer Drug Screen. Data for the rad50 strain (AID 155).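 Also: 0% = growth of vehicle-only cultures of the same strain.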 Particulars: S. cerevisiae rad50 strain growth inhibition, stronger effect = higher value. A digest of the protocol: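 Vehicle-treated cultures provide the reference for the growth inhibition reported for compound-exposed, repair-deficient yeast.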
Experiment [2] in a line: NCI Yeast Anticancer Drug Screen. Data for the mec2-1 strain (AID 157). Particulars: S. cerevisiae mec2-1 strain, stronger effect = higher value. A digest of the protocol:
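Vehicle-treated cultures served as reference for growth inhibition of compound-exposed mec2-1 yeast.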

Experiment [3] is described as follows: NCI Yeast Anticancer Drug Screen. Data for the sgs1 mgt1 strain (AID 161).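 Also: 0% = growth of cultures given vehicle only.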 As to conditions: S. cerevisiae sgs1 mgt1 strain, stronger effect = higher value. An outline of the steps:
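Read-out: growth inhibition vs vehicle controls. Cells: mutant yeast strain deficient in DNA damage repair.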

The nature of experiment [4]: NCI Yeast Anticancer Drug Screen. Data for the cln2 rad14 strain (AID 165).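 Also: 0% = growth equal to vehicle treated cultures.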 As to conditions: S. cerevisiae cln2 rad14 strain, stronger effect = higher value. An outline of the steps: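 Each compound was tested on cln2 rad14 yeast. Inhibition of growth was calculated against vehicle-exposed controls.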
Experiment [5] in a line: NCI Yeast Anticancer Drug Screen. Data for the bub3 strain (AID 167). As to conditions: S. cerevisiae bub3 mutant strain, stronger effect = higher value. A digest of the protocol: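 Mutant yeast screening strain plus compound; vehicle-treated cultures serve as the 0% inhibition reference.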
Experiment [6] can be described thus: NCI Yeast Anticancer Drug Screen. Data for the mlh1 rad18 strain (AID 175). Particulars: S. cerevisiae mlh1 rad18 strain growth inhibition, stronger effect = higher value. An outline of the steps:
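Vehicle-treated cultures served as the reference for growth inhibition in a yeast strain carrying DNA damage repair alterations exposed to each compound.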

[7] abbreviates: at 5.0 µM (retest, dose inferred, filed as 0.5).
Where [8] appears, read: at 50.0 µM (retest, dose inferred, filed as 5.0).

Turning to `O=[N+]([O-])/C=C/c1cc2c(cc1Br)OCO2`, the growth inhibition in experiment [1] (setting [7]) was 78% (active); in experiment [1] (setting [8]), 89% (active); in experiment [1] (at 50.0 µM), 98.5% (active); in experiment [2] (setting [7]) it was 53% (inactive); in experiment [2] (setting [8]) it was 89% (active); in experiment [2] (at 50.0 µM), 99.2% (active). Besides, the growth inhibition in experiment [3] (setting [7]) is 73% (active); in experiment [3] (setting [8]), 87% (active); in experiment [3] (at 50.0 µM), 97.9% (active); in experiment [4] (setting [7]) it was 26% (inactive); in experiment [4] (setting [8]), 62% (inactive); in experiment [4] (at 50.0 µM), 94.2% (active). Besides, the growth inhibition in experiment [5] (setting [7]) was 48% (inactive); in experiment [5] (setting [8]) it was 89% (active); in experiment [5] (at 50.0 µM) it was 82.5% (active); in experiment [6] (setting [7]) it was 68% (inactive); in experiment [6] (setting [8]), 88% (active); in experiment [6] (at 50.0 µM) it was 98.5% (active).
As for `CC12CCC(C)(c3cc(O)c(O)cc31)c1cc(O)c(O)cc12`, the growth inhibition in experiment [1] (setting [7]) was -4% (inactive); in experiment [1] (setting [8]) it was 4% (inactive); in experiment [1] (at 50.0 µM) it was 52.3% (inactive); in experiment [2] (setting [7]), -1% (inactive); in experiment [2] (setting [8]) it was -1% (inactive); in experiment [2] (at 50.0 µM), 31.4% (inactive). Moreover, the growth inhibition in experiment [3] (setting [7]) is -1% (inactive); in experiment [3] (setting [8]), 4% (inactive); in experiment [3] (at 50.0 µM), 37% (inactive); in experiment [4] (setting [7]), 2% (inactive); in experiment [4] (setting [8]) it was 19% (inactive); in experiment [4] (at 50.0 µM), 57.5% (inactive). The growth inhibition in experiment [5] (setting [7]) was 4% (inactive); in experiment [5] (setting [8]), 33% (inactive); in experiment [5] (at 50.0 µM), 43.9% (inactive); in experiment [6] (setting [7]), -1% (inactive); in experiment [6] (setting [8]), 22% (inactive); in experiment [6] (at 50.0 µM), 70.1% (active).
`CCCCCOC(=O)CCl`: the growth inhibition in experiment [1] (setting [7]) was 8% (inactive); in experiment [1] (setting [8]) it was 69% (inactive); in experiment [1] (at 50.0 µM), 54.7% (inactive); in experiment [2] (setting [7]) it was 1% (inactive); in experiment [2] (setting [8]), 16% (inactive); in experiment [2] (at 50.0 µM), 1.75% (inactive). Moreover, the growth inhibition in experiment [3] (setting [7]) is 4% (inactive); in experiment [3] (setting [8]), 40% (inactive); in experiment [3] (at 50.0 µM), 32.2% (inactive); in experiment [4] (setting [7]) it was 1% (inactive); in experiment [4] (setting [8]), 8% (inactive); in experiment [4] (at 50.0 µM) it was 16.5% (inactive). The growth inhibition was 0% (inactive) in experiment [5] (setting [7]); -5% (inactive) in experiment [5] (setting [8]); -27.6% (inactive) in experiment [5] (at 50.0 µM); 11% (inactive) in experiment [6] (setting [7]); 32% (inactive) in experiment [6] (setting [8]); 19.4% (inactive) in experiment [6] (at 50.0 µM).
Turning to `CC(=O)[O-].CC(=O)[O-].O=C(N/N=C/c1cc(Cl)cc(Cl)c1[OH2+])c1ccncc1.[Mn+2]`, the growth inhibition in experiment [1] (setting [7]) was 24% (inactive); in experiment [1] (setting [8]), 96% (active); in experiment [1] (at 50.0 µM), 97.8% (active); in experiment [2] (setting [7]), 40% (inactive); in experiment [2] (setting [8]), 98% (active); in experiment [2] (at 50.0 µM), 97.2% (active). For the same compound, the growth inhibition in experiment [3] (setting [7]) is 40% (inactive); in experiment [3] (setting [8]) it was 92% (active); in experiment [3] (at 50.0 µM) it was 98% (active); in experiment [4] (setting [7]), 1% (inactive); in experiment [4] (setting [8]), 95% (active); in experiment [4] (at 50.0 µM), 97% (active). The growth inhibition in experiment [5] (setting [7]) was 11% (inactive); in experiment [5] (setting [8]) it was 96% (active); in experiment [5] (at 50.0 µM), 97.5% (active); in experiment [6] (setting [7]), 3% (inactive); in experiment [6] (setting [8]), 95% (active); in experiment [6] (at 50.0 µM), 98.2% (active).
Take `CCC[CH2][Sn]([N]=C=S)([N]=C=S)[N]=C=S.O=P(c1ccccc1)(c1ccccc1)c1ccccc1.O=P(c1ccccc1)(c1ccccc1)c1ccccc1`: the growth inhibition was -5% (inactive) in experiment [1] (setting [7]); 27% (inactive) in experiment [1] (setting [8]); 50.3% (inactive) in experiment [1] (at 50.0 µM); -4% (inactive) in experiment [2] (setting [7]); 15% (inactive) in experiment [2] (setting [8]); 61.2% (inactive) in experiment [2] (at 50.0 µM). Also, the growth inhibition in experiment [3] (setting [7]) was -4% (inactive); in experiment [3] (setting [8]), 46% (inactive); in experiment [3] (at 50.0 µM), 83.2% (active); in experiment [4] (setting [7]), -2% (inactive); in experiment [4] (setting [8]), 10% (inactive); in experiment [4] (at 50.0 µM), 23.1% (inactive). Further, the growth inhibition in experiment [5] (setting [7]) was -4% (inactive); in experiment [5] (setting [8]), 33% (inactive); in experiment [5] (at 50.0 µM), 46.2% (inactive); in experiment [6] (setting [7]), -4% (inactive); in experiment [6] (setting [8]) it was 44% (inactive); in experiment [6] (at 50.0 µM), 75.3% (active).
On to `CCCCCCCC/C=C\CCCCCCCCN1CC(C(=O)[O][Pb]([CH2]C)([CH2]C)[CH2]C)CC1=O` (centres undefined), for which the growth inhibition in experiment [1] (setting [7]) is 7% (inactive); in experiment [1] (setting [8]), 77% (active); in experiment [1] (at 50.0 µM) it was 30.1% (inactive); in experiment [2] (setting [7]), 5% (inactive); in experiment [2] (setting [8]), 80% (active); in experiment [2] (at 50.0 µM), 28.8% (inactive). Further, the growth inhibition in experiment [3] (setting [7]) is 10% (inactive); in experiment [3] (setting [8]), 79% (active); in experiment [3] (at 50.0 µM) it was 65.9% (inactive); in experiment [4] (setting [7]), 5% (inactive); in experiment [4] (setting [8]), 66% (inactive); in experiment [4] (at 50.0 µM) it was 9.45% (inactive). For the same compound, the growth inhibition in experiment [5] (setting [7]) is 4% (inactive); in experiment [5] (setting [8]), 82% (active); in experiment [5] (at 50.0 µM), 23.3% (inactive); in experiment [6] (setting [7]), 1% (inactive); in experiment [6] (setting [8]) it was 72% (active); in experiment [6] (at 50.0 µM), 65.7% (inactive).
Turning to `C[CH2][Sn]([Cl])([Cl])[CH2]C`, the growth inhibition in experiment [1] (setting [7]) is 20% (inactive) and 26% (inactive); in experiment [1] (setting [8]), 58% (inactive) and 79% (active); in experiment [1] (at 50.0 µM) it was 70.3% (active) and 68.2% (inactive); in experiment [2] (setting [7]), 10% (inactive) and 16% (inactive); in experiment [2] (setting [8]), 75% (active) and 85% (active); in experiment [2] (at 50.0 µM), 53.3% (inactive) and 77.2% (active). The growth inhibition in experiment [3] (setting [7]) is 12% (inactive) and 21% (inactive); in experiment [3] (setting [8]) it was 50% (inactive) and 68% (inactive); in experiment [3] (at 50.0 µM) it was 55.9% (inactive) and 44.2% (inactive); in experiment [4] (setting [7]), 2% (inactive) and 31% (inactive); in experiment [4] (setting [8]) it was 42% (inactive) and 35% (inactive); in experiment [4] (at 50.0 µM), 53.9% (inactive) and 48.2% (inactive). In addition, the growth inhibition in experiment [5] (setting [7]) was 17% (inactive) and 11% (inactive); in experiment [5] (setting [8]), 69% (inactive) and 58% (inactive); in experiment [5] (at 50.0 µM), 48.5% (inactive) and 41.8% (inactive); in experiment [6] (setting [7]) it was 19% (inactive) and 30% (inactive); in experiment [6] (setting [8]), 45% (inactive) and 81% (active); in experiment [6] (at 50.0 µM), 33.9% (inactive) and 23.1% (inactive).
Turning to `[Cl][Hg][Cl].c1cnccn1`, the growth inhibition is 39% (inactive) in experiment [1] (setting [7]); 97% (active) in experiment [1] (setting [8]); 92.2% (active) in experiment [1] (at 50.0 µM); 40% (inactive) in experiment [2] (setting [7]); 98% (active) in experiment [2] (setting [8]); 93.8% (active) in experiment [2] (at 50.0 µM). Also, the growth inhibition in experiment [3] (setting [7]) is 99% (active); in experiment [3] (setting [8]), 99% (active); in experiment [3] (at 50.0 µM), 94.3% (active); in experiment [4] (setting [7]), 80% (active); in experiment [4] (setting [8]) it was 97% (active); in experiment [4] (at 50.0 µM), 93.2% (active). Besides, the growth inhibition in experiment [5] (setting [7]) is 99% (active); in experiment [5] (setting [8]), 99% (active); in experiment [5] (at 50.0 µM) it was 93.2% (active); in experiment [6] (setting [7]), 32% (inactive); in experiment [6] (setting [8]), 99% (active); in experiment [6] (at 50.0 µM) it was 93% (active).
